The list is not random: actives were taken first. Their share in the collection is about 2.2%.
CCT modulator – High-Throughput Screening for Modulators of Cytosolic Chaperonin Activity. purified chaperonin ATPase assay, HTRF ADP detection, 30 min. activity change, % (concentration not given with the values), hits read low. 360,000 compounds, 0.3% hits. AID 651819, 2012; in the data active = activity change below about -30%; also: % is scaled to controls: 0 for no effect and ±100 for the full control effect
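Enzyme 40 or 20 nM (batch-dependent) in Tris pH 7.4/KCl/MgCl2/DTT; cpd 76 uM single point; ATP 10 uM; 30 min 37 °C; Transcreener ADP HTRF detection, 30 min RT; ratio 665/615.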
uPA surface inh – qHTS for Inhibitors of Cell Surface uPA Generation. Potency, µM (doses to about 38.3 µM), for the others: at the top dose activity change, negative = inhibition, hits mostly inhibitors. cell surface uPA generation assay, qHTS. AID 540303, 2011. 330,000 compounds, 0.31% hits; active = well fitted inhibition curve with a large enough effect; inconclusive = small, poorly fitted or top-dose-only effect; inactive = no such curve, though single readings can be large or run the other way; tested in mouse RAW 264.7 cells; also: potency is read from the fitted curve at half-maximal effect; % is scaled to controls: 0 for no effect and ±100 for the full control effect; nearly all actives have a fitted effect of over 55% in size
GLP1R cytotox – qHTS of GLP-1 Receptor Inverse Agonists: Cytotox Screen; HEK293 cAMP-luciferase reporter cells, luminescence, 24 h; Potency, µM (doses to about 38.3 µM), without a hit: at the highest dose activity change, negative = inhibition, hits mostly inhibitors; 410,000 compounds, 0.13% hits; AID 624418, 2012;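 also: loss of luciferase light is scored as toxicity; potency is read from the fitted curve at half-maximal effect; % is scaled to controls: 0 for no effect and ±100 for the full control effect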
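Here, cytotoxicity is scored as loss of luminescence. The MLSMR collection was tested on cells seeded in medium containing 10% Nu serum, with a 24 hr compound exposure preceded by 12 hours of culture.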
GLP-1R agonist – qHTS of GLP-1 Receptor Agonists. 380,000 compounds, 0.007% hits. Potency, µM (doses to about 45.6 µM), inactives show top-dose activation, usual class: activators. Glucagon-like peptide 1 receptor (Homo sapiens), P43220. HEK293 GLP-1R CRE-luciferase, luminescence, 4-6 h; cells express a hypersensitive GLP-1R form; also: potency is read from the fitted curve at half-maximal effect; % of control where 0% means no effect
Target sequence (P43220 whole entry, looked up): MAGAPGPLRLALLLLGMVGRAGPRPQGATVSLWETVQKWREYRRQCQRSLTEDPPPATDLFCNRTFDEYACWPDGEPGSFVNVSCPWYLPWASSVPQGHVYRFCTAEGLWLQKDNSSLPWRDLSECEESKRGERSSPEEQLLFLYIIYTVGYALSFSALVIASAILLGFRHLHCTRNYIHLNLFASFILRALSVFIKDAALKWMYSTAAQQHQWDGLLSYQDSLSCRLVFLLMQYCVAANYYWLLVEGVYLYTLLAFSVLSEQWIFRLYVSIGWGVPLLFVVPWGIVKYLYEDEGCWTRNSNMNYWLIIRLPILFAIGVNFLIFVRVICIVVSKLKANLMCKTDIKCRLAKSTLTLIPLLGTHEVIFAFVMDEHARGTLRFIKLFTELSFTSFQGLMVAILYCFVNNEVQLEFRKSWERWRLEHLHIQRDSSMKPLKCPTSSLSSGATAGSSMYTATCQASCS
GLP1R inv ag – qHTS of GLP-1 Receptor Inverse Agonists (Inhibition Mode). 410,000 compounds, 1.6% hits. Glucagon-like peptide 1 receptor (Homo sapiens), P43220. AID 624417, 2012. Potency, µM (series often up to 38.3 µM), inactives show at the top dose activity change, negative = inhibition, most hits filed as inhibitors. HEK293 GLP-1R CRE-luciferase, luminescence, 24 h; GLP-1R form is constitutively active; also: potency is read from the fitted curve at half-maximal effect; % is scaled to controls: 0 for no effect and ±100 for the full control effect; nearly all actives have a fitted effect of over 55% in size
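HEK293 cells stably co-expressing constitutively active GLP-1R and a cAMP-responsive luciferase reporter were seeded in DMEM with 10% Nu serum, given compounds after 12 h, and incubated 24 h at 37 deg C. Luminescence was then read.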
Mm-Cpn inhibitor – Inhibitors of TCP-1 ring complex (TRiC) of Methanococcus maripaludis (MmCpn): qHTS | Chaperonin Mm-Cpn (Methanococcus maripaludis) | 330,000 compounds, 0.031% hits | Potency, µM (series often up to 76.9 µM), for inactives: at the top dose activity, negative = inhibition, hits mostly inhibitors | purified Mm-Cpn ATPase, ADP Transcreener TR-FRET; also: potency is read from the fitted curve at half-maximal effect; % is scaled to controls: 0 for no effect and ±100 for the full control effect; nearly all actives have a fitted effect of over 80% in size
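Purified archaeal Mm-CPN (25nM final) preincubated 10 min at 37degC with compound, then 10uM ATP for 30 min at 37degC; ADP measured by HTRF Transcreener TR-FRET; buffer 30 mM TRIS pH 7.4, 100mM KCl, 5mM MgCl2, 1mM DTT.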
Active calls of the source: *; ? = inconclusive; . = not tested or not shown. Unless noted, calls follow the shape of the dose curve; as a rule, active = well fitted curve in the direction sought with a large enough effect; inconclusive = small, poorly fitted or top-dose-only effect, or another doubt; inactive = no such curve, though single readings can be large; an effect the other way counts as inactive or inconclusive.

SMILES	CCT modulator	uPA surface inh	GLP1R cytotox	GLP-1R agonist	GLP1R inv ag	Mm-Cpn inhibitor
CS(=O)(=O)c1ccccc1C(=O)N1CCN(S(=O)(=O)c2ccc(C3CCCCC3)cc2)CC1	-3	?	-7%	-1%	10µM*	1%
CN1CC[C@]23c4c5ccc(O)c4OC2[C@H](O)C=CC3[C@H]1C5 (stereo partly specified)	-2	14%	1%	18%	8%	2%
C[C@]12CCC3C(CC[C@H]4C[C@H](O)CC[C@]34C)C1C[C@H](O)[C@H]2O (stereo partly specified)	-1	5%	1%	9%	-15%	.
Cn1c(=O)oc2cc(S(=O)(=O)N3CCCc4ccccc43)ccc21	0	2.2µM*	-25%	-5%	?	0%
COc1cc(CN2CCCC(C(=O)c3sccc3C)C2)cc(OC)c1O (stereo unspecified)	-1	10%	1%	-4%	9%	-1%
On1ccccc1=S	-3	-17%	-4%	-6%	7.9µM*	-3%
COc1cccc(Nc2nc(C(N)Cc3ccc(Cl)cc3)cs2)n1 (stereo unspecified)	-1	.	?	-6%	?	.
C=C1C(=O)C23C(O)C1CCC2C12CCCC(C)(COC(C)=O)C1C(O)C3(O)OC2 (stereo unspecified)	-1	-10%	2.5µM*	-10%	?	.
COC1=CC(=O)c2ccccc2C1=O	1	5µM*	?	-9%	?	0%
C=C1C(=O)O[C@@H]2C[C@@H](C)[C@@H]3C=CC(=O)[C@@]3(C)[C@@H](O)[C@H]12	2	-74%	?	-10%	2.5µM*	0%
Cc1ccsc1C(=O)C1CCCN(Cc2ccc(-n3cccn3)cc2)C1 (stereo unspecified)	-8	-1%	-14%	6%	10µM*	1%
C[C@H](CO)N1C[C@H](C)[C@H](CN(C)C(=O)N[C@H](C)c2ccccc2)OCc2ccccc2-c2c(n(C)c3ccccc23)C1=O	-2	.	1%	9%	?	.
Cc1cc(-c2ccccc2)n(-c2cc(N/N=C/c3ccccc3O)ncn2)n1	0	10µM*	?	15%	?	0%
COC(=O)C1=C(c2ccc(F)cc2OCc2ccccc2)C[C@@H]2CC[C@H]1N2C(=O)NCc1cccc(C(F)(F)F)c1	1	?	1%	8%	5.6µM*	0%
CCc1ccccc1NC(=O)C(CC)Oc1ccccc1-c1nnc(-c2ccccc2)o1 (stereo unspecified)	.	.	-15%	.	?	.
CCC(CC)NCc1c[nH]c2ccccc12	-2	4.5µM*	-4%	-4%	-8%	-3%
O=C(NN=Cc1ccc(N(CCCl)CCCl)cc1)c1cc(=O)[nH]c(=O)[nH]1	-3	-13%	-3%	4%	?	.
COC(=O)C1=C(c2ccc(F)cc2OCc2ccccc2)C[C@@H]2CC[C@H]1N2C(=O)NCc1cccc(OC)c1	1	?	4%	2%	-7%	3%
CC(C)(C)c1csc(NC(=O)Nc2ccccc2)n1	-4	3%	6%	29%	10µM*	1%

Bioassay records as filed in PubChem BioAssay.
